Source: PubChem BioAssay (Johns Hopkins Ion Channel Center)
Compounds with a hit are over-represented: about 1.6% of the library has one in this group of screens.
KCNQ2 pot = KCNQ2 (rat) channel potentiation; O88943; CHO-K1 KCNQ2, FluxOR thallium flux fluorescence; hits give high values; B-score at 10 µM; 310,000 compounds, 0.54% hits; AID 2239;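 active = fluorescence ratio B-score at least 3 SD of library B-scores, with initial fluorescence B-score within 3 of them, cut at about 5.3 in these data; same plate scores as AID 2156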;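 note: B-score of peak minus minimum over baseline fluorescence ratio after K+ and Tl+ stimulus; positive B-score means potentiation of KCNQ2 with more thallium influx and brighter signal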
KCNQ2 inh = inhibitors of rat KCNQ2 potassium channel; AID 2156; 310,000 compounds, 1.1% hits; B-score at 10 µM; CHO-K1 KCNQ2, FluxOR thallium flux, 20 min; hits give low values;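 active = fluorescence ratio B-score at most minus 3 library SDs, with starting brightness B-score within 2 library SDs, cut at about -5.5 in these data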
KCNQ2 inh conf = rat KCNQ2 channel inhibition, confirmatory screen | shares compounds with KCNQ2 inh | KCNQ2-expressing cells, thallium flux; hits give low values | activity change, negative = inhibition, % at 10 µM | 1,000 compounds, 57% hits | AID 493025;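 note: 0% = vehicle wells and values are ratio percent relative to vehicle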
KCNQ1 spec = human KCNQ1 activity in KCNQ2 inhibitor specificity screen; shares compounds with KCNQ2 inh; KCNQ1-expressing cells, FluxOR thallium flux fluorescence; hits give low values; activity change, negative = inhibition, % at 10 µM; 1,000 compounds, 15% hits;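 active = activity change at least 3 SD of negative controls below their mean in both duplicate wells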;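 note: CHO cells stably transfected with KCNQ1 and depolarized by potassium stimulus; peak minus minimum fluorescence over baseline after thallium addition; 0% = vehicle negative control and -100% = blank without thallium stimulus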
Target sequence (P51787 whole entry, looked up): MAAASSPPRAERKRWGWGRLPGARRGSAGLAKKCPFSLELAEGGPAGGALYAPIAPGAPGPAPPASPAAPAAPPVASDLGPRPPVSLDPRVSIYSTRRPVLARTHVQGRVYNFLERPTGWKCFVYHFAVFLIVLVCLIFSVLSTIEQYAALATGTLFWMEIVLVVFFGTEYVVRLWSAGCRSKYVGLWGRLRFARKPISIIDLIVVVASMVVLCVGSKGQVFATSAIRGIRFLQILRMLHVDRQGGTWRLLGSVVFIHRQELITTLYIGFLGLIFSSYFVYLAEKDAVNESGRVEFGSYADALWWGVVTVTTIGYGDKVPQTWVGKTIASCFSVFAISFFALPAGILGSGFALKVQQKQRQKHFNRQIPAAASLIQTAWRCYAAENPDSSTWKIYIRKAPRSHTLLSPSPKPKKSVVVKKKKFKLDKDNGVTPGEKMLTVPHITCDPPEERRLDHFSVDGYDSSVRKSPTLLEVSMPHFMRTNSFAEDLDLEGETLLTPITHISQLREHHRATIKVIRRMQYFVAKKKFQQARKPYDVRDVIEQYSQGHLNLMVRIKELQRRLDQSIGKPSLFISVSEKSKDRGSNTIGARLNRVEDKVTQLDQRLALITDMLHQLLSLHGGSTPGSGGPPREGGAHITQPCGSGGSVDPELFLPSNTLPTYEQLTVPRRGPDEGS
CHO parental ctr = activity in parental CHO cells lacking KCNQ2. shares compounds with KCNQ2 inh. thallium flux counter-screen; hits give low values. activity change, % at 10 µM. 1,000 compounds, 14% hits. AID 493029;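 note: 0% = vehicle negative controls with stimulus buffer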
KCNQ2 patch conf = blocks rat KCNQ2 current in automated patch clamp; shares compounds with KCNQ2 inh; KCNQ2-expressing cells; 550 compounds, 49% hits; calls only at 10 µM
* hit, by the source's call. Unless noted, the rule behind the calls is not given here.

For Cc1ccc(Sc2c(C#N)c(-c3ccccc3)nn2C)cc1 the results were KCNQ2 pot -8.5, KCNQ2 inh -8.5*, KCNQ2 inh conf inactive, KCNQ1 spec inactive and CHO parental ctr inactive.
For COc1cccc(OCC(=O)N2CCCc3ccccc32)c1 the results were KCNQ2 inh inactive.
Screening CN(CCOc1ccccc1)C(=O)C1CCC(=O)N(CCc2ccc(Cl)cc2)C1 (stereo unspecified) returned KCNQ2 pot -7.8, KCNQ2 inh -7.8*, KCNQ2 inh conf inactive, KCNQ1 spec inactive and CHO parental ctr inactive.
`CCC(C)c1ccc(OCC(=O)Nc2ccc3c(c2)C(=O)NC3=O)cc1` (stereo unspecified) gave KCNQ2 pot 0.59 and KCNQ2 inh inactive.
O=C(O)CSC1CC(=O)N(c2ccc(Br)cc2)C1=O (stereo unspecified) was read as KCNQ2 inh inactive.
CCc1ccc(CN2CCC(N3CCC(C(=O)N4CCCC4)CC3)CC2)o1 was read as KCNQ2 inh inactive.
Cc1ccccc1Cn1nc(C)c(NC(=O)c2sc3ccccc3c2Cl)c1C was read as KCNQ2 pot 0.29 and KCNQ2 inh inactive.
`COc1cc(OC)c(/C=N/NC(=O)c2ccncc2)c(OC)c1` gave KCNQ2 inh inactive.
For CCn1cc(C(=O)NCCCOC)c(=O)c2cc(S(=O)(=O)N3CCCC3)ccc21 the results were KCNQ2 pot 0.51 and KCNQ2 inh inactive.
Cc1cccc(C)c1-n1c(C)cc(/C=N\NC(=O)CC(=O)NC2CCCCC2)c1C was read as KCNQ2 pot 8.4* and KCNQ2 inh inactive.
For CC1CN(C(=O)c2cc(-c3ccc(Cl)s3)nc3ccccc23)CC(C)O1 (stereo unspecified) the results were KCNQ2 pot -8.5, KCNQ2 inh -8.5*, KCNQ2 inh conf -33%*, KCNQ1 spec inactive, CHO parental ctr inactive and KCNQ2 patch conf active.
`O=C(COc1ccc(Cl)cc1Cl)N(c1ccccn1)C1CCCCC1` gave KCNQ2 pot -6.9, KCNQ2 inh -6.9*, KCNQ2 inh conf -35%*, KCNQ1 spec inactive, CHO parental ctr inactive and KCNQ2 patch conf active.
For Cc1nc2ccccc2c(=O)n1/N=C/c1cn(-c2ccccc2)nc1-c1cccs1 the results were KCNQ2 pot -9.1, KCNQ2 inh -9.1*, KCNQ2 inh conf -36%*, KCNQ1 spec inactive, CHO parental ctr inactive and KCNQ2 patch conf inactive.
COc1ccc(NC(=O)CN(C)C(=O)c2ccc3c(c2)S(=O)(=O)N=C2CCCCCN23)cc1 was read as KCNQ2 pot 0.73 and KCNQ2 inh inactive.
COc1ccc(Cc2nnc3sc(SCC(=O)Nc4ccccc4)nn3c2=O)cc1OC was read as KCNQ2 inh inactive.
For O=C(c1ccccc1)c1ccc2nc(-c3ccco3)c(-c3ccco3)nc2c1 the results were KCNQ2 pot -7.7, KCNQ2 inh -7.7*, KCNQ2 inh conf inactive, KCNQ1 spec inactive and CHO parental ctr inactive.
`CC(C)CO/C(=N/S(=O)(=O)c1ccccc1)c1ccccc1` gave KCNQ2 pot 0.96 and KCNQ2 inh inactive.
Screening COc1ccc(-c2nc(CSCC(=O)NC3CCCc4ccccc43)c(C)o2)cc1 (stereo unspecified) returned KCNQ2 pot -7.3, KCNQ2 inh -7.3*, KCNQ2 inh conf -29%*, KCNQ1 spec inactive, CHO parental ctr inactive and KCNQ2 patch conf active.
Screening CNC(=O)CSCc1cnn(-c2ccccc2)c1-n1cccc1 returned KCNQ2 pot 0.39 and KCNQ2 inh inactive.
For COc1ccc(/C=C2/SC(=O)N(CCC(=O)Nc3ccc(C)cc3)C2=O)cc1OC the results were KCNQ2 pot 0.85 and KCNQ2 inh inactive.
COc1ccc(CCN(C)C(=O)c2cc(-c3ccccc3)nc3ccc(C)cc23)cc1OC was read as KCNQ2 pot -7.1, KCNQ2 inh -7.1*, KCNQ2 inh conf -34%*, KCNQ1 spec -34%*, CHO parental ctr -26%* and KCNQ2 patch conf active.
Screening Cc1nc(NC(=O)C2CC2)sc1C(=O)N1CCCCC1 returned KCNQ2 pot 1.2 and KCNQ2 inh inactive.
Cc1nc(Sc2ccccc2)c(C#N)cc1-c1ccccc1 was read as KCNQ2 pot -9.3, KCNQ2 inh -9.3*, KCNQ2 inh conf inactive, KCNQ1 spec inactive and CHO parental ctr inactive.
Cc1cc(C)cc(OCC(=O)NN2Cc3ccccc3C2=N)c1 was read as KCNQ2 pot 1.1 and KCNQ2 inh inactive.
For COc1cccc(/C=N/NC(=O)CNC(=O)COc2ccccc2)c1O the results were KCNQ2 pot 1.2 and KCNQ2 inh inactive.
CCS(=O)(=O)c1ccc2oc(SCC(=O)Nc3ccc(OC)cc3OC)nc2c1 was read as KCNQ2 pot 0.67 and KCNQ2 inh inactive.
For COC(=O)CSc1nnc(CSc2nc(C)cc(C)n2)n1Cc1ccco1 the results were KCNQ2 inh inactive.
Cc1cccc(C)c1NC(=O)c1cccc2c1C(=O)N(C1CCCCC1)C2 was read as KCNQ2 inh inactive.
`CCN(C(=O)COC(=O)c1ccc(F)c(S(=O)(=O)N2CCOCC2)c1)C1CCS(=O)(=O)C1` (stereo unspecified) gave KCNQ2 inh inactive.
For Cc1ccn2c(/C=N/OCc3cccc(F)c3)c(-c3ccc(Cl)cc3)nc2c1 the results were KCNQ2 pot -7.8, KCNQ2 inh -7.8*, KCNQ2 inh conf -18%*, KCNQ1 spec inactive, CHO parental ctr inactive and KCNQ2 patch conf inactive.
For O=C(O)CCC(=O)N1CCN(c2cccc(Cl)c2)CC1 the results were KCNQ2 pot 0.8 and KCNQ2 inh inactive.
For CCCN(CC(=O)Nc1ccccc1C)C(=O)C1CC(=O)N(c2cccc(C)c2C)C1 (stereo unspecified) the results were KCNQ2 pot 0.01 and KCNQ2 inh inactive.
Screening COCCN(C(=O)c1snc(C(N)=O)c1N)C(C(=O)NC1CCCCC1)c1ccc(N(C)C)cc1 (stereo unspecified) returned KCNQ2 inh inactive.
`O=C(CSc1nc(C(F)(F)F)cc(=O)[nH]1)N1CCC(Cc2ccccc2)CC1` gave KCNQ2 pot 2.6 and KCNQ2 inh inactive.
O=C1CCN(CCc2ccccc2)CCN1CCSc1ccccc1 was read as KCNQ2 inh inactive.
For CC1(C)NC(=O)N(CC(=O)OCC(=O)NC(=O)c2ccccc2)C1=O the results were KCNQ2 pot 1.1 and KCNQ2 inh inactive.
`CCOc1ccc(C2=CSC3=NCCN23)cc1[N+](=O)[O-]` gave KCNQ2 inh inactive.
For COc1ccc(CCNC(=O)c2ccc3c(c2)N(Cc2ccc(F)cc2)CCS3)c(OC)c1 the results were KCNQ2 pot -8.1, KCNQ2 inh -8.1*, KCNQ2 inh conf inactive, KCNQ1 spec inactive and CHO parental ctr inactive.
`OC(CCN1CCCCC1)(c1ccccc1)C1CCCCC1` (stereo unspecified) gave KCNQ2 inh inactive.
